This passage reports growth inhibition results from PubChem BioAssay (NCI).

Experiment [1] can be described thus: NCI Yeast Anticancer Drug Screen. Data for the rad50 strain (AID 155).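 Further: 0% = growth of vehicle-only cultures of the same strain.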 The settings on record: S. cerevisiae rad50 strain growth inhibition; at 50.0 µM; stronger effect = higher value. A digest of the protocol: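 Cells are treated with compound, grown, and their growth is then scored against vehicle-only cultures of the same repair-deficient yeast strain.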
Experiment [2] can be described thus: NCI Yeast Anticancer Drug Screen. Data for the mec2-1 strain (AID 157). Particulars: S. cerevisiae mec2-1 strain, at 50.0 µM, stronger effect = higher value. A digest of the protocol: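 Each compound was tested on mec2-1 yeast, a strain altered in DNA damage repair or cell cycle control. Growth inhibition is reported relative to vehicle.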
The nature of experiment [3]: NCI Yeast Anticancer Drug Screen. Data for the sgs1 mgt1 strain (AID 161).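 Further: 0% = growth of cultures given vehicle only.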 Particulars: S. cerevisiae sgs1 mgt1 strain, at 50.0 µM, stronger effect = higher value. A digest of the protocol: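 Read-out: growth inhibition vs vehicle controls. Cells: mutant yeast strain deficient in DNA damage repair.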
Experiment [4] in a line: NCI Yeast Anticancer Drug Screen. Data for the cln2 rad14 strain (AID 165).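 Further: 0% = growth equal to vehicle treated cultures.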 Particulars: S. cerevisiae cln2 rad14 strain, at 50.0 µM, stronger effect = higher value. The method in brief:
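Test compounds were added to cln2 rad14 yeast cultures; inhibition of growth was then determined by comparison with vehicle treatment.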

Experiment [5] in a line: NCI Yeast Anticancer Drug Screen. Data for the bub3 strain (AID 167). The settings on record: S. cerevisiae bub3 mutant strain, at 50.0 µM, stronger effect = higher value. A digest of the protocol:
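Part of a panel of yeast mutants defective in DNA damage repair or cell cycle regulation. Each strain is grown with compound, and inhibition is calculated relative to solvent-treated cultures.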

A short description of experiment [6]: NCI Yeast Anticancer Drug Screen. Data for the mlh1 rad18 strain (AID 175). Particulars: S. cerevisiae mlh1 rad18 strain growth inhibition; at 50.0 µM; stronger effect = higher value. A digest of the protocol:
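Inhibition values reflect reduced growth of mutant yeast versus vehicle-treated controls following compound exposure; the mutations affect DNA damage repair.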

SMILES strings stand for the structures. This is part of a sample that, as a whole, favours compounds with a hit. Of some 79,000 tested, about 15% had one in any assay. A number with no mark means an inactive call. Active and inactive are the calls of the source. No stated cut-off is given here; in the data, active means growth inhibition above about 70%; inactive means the rest.

With `Cc1ccc(C=C(C(=O)O)C(=O)O)o1`, the growth inhibition in experiment [1] is -21.3%; in experiment [2], -29.4%; in experiment [3] it was -17.6%; in experiment [4] it was -8.05%; in experiment [5], -13.4%; in experiment [6], -56.2%.

As for `COc1cc2c3c4c1OCc1c5c(cc(c1-4)CC3[N+](C)(C)CC2)OCO5` (stereo unspecified), the growth inhibition in experiment [1] was 4.35%; in experiment [2], 6.3%; in experiment [3], 8.7%; in experiment [4], 21.1%; in experiment [5], 11.1%; in experiment [6], -52.1%.

Turning to `CCCCCCCCCCCCCCCC(=O)NCC(=O)NC1C(CO)OC(Nc2ncnc3nc[nH]c23)C(O)C1O` (stereo unspecified), the growth inhibition was 61.8% in experiment [1]; 19% in experiment [2]; 82.7% (active) in experiment [3]; 14.7% in experiment [4]; 76.2% (active) in experiment [5]; -11.7% in experiment [6].

For the compound `CN(CC(O)CN1CCCc2ccccc21)C1CCCCC1` (stereo unspecified), the growth inhibition was -5.8% in experiment [1]; 0.25% in experiment [2]; 17.9% in experiment [3]; -16% in experiment [4]; 46% in experiment [5]; 19.2% in experiment [6].

Turning to `CC(C)S(=O)(=O)/C=C(\I)c1ccccc1`, the growth inhibition in experiment [1] was 3.7%; in experiment [2], 8.7%; in experiment [3], -11.2%; in experiment [4], 6.9%; in experiment [5] it was 33.2%; in experiment [6], -11.4%.

Consider `COc1ccc(CNc2ccccc2)cc1`, for which the growth inhibition in experiment [1] is -2%; in experiment [2], 11.8%; in experiment [3], 3.65%; in experiment [4], 10.6%; in experiment [5], -4.05%; in experiment [6], -9.4%.

As to `N=C(CNC(=O)OCc1ccccc1)N1CCCC1C(=O)O` (stereo unspecified), the growth inhibition in experiment [1] is 13.6%; in experiment [2], 2.8%; in experiment [3], 0.9%; in experiment [4], -1.7%; in experiment [5] it was -1.8%; in experiment [6], -6.95%.

With `O=C1c2ccccc2-c2ccc3c4ccc5c6c(ccc(c7ccc1c2c73)c64)C(=O)c1ccccc1-5`, the growth inhibition was 53.2% in experiment [1]; 23.4% in experiment [2]; 36.8% in experiment [3]; 30.6% in experiment [4]; 15.2% in experiment [5]; 37.5% in experiment [6].

In the case of `C#CCN(CCCC)CCCC`, the growth inhibition was -14.2% in experiment [1]; -21.1% in experiment [2]; -5.55% in experiment [3]; -33.4% in experiment [4]; -39.9% in experiment [5]; -10.3% in experiment [6].

As to `NC(CCNCCc1ccccc1)CNCCc1ccccc1` (stereo unspecified), the growth inhibition in experiment [1] was 29.7%; in experiment [2], -11.6%; in experiment [3], 10.9%; in experiment [4] it was -2.85%; in experiment [5], -6.5%; in experiment [6], -7.15%.

`Cc1nn(C(=O)Cc2ccccc2)c2c1C(c1ccc(O)cc1O)SC(N)=N2` (stereo unspecified): the growth inhibition in experiment [1] was -38.9%; in experiment [2], -23.1%; in experiment [3], -35.5%; in experiment [4] it was 0.8%; in experiment [5], -15.6%; in experiment [6], -36.5%.

As to `N#Cc1ccc(Cl)cc1C#N`, the growth inhibition in experiment [1] was 13.4%; in experiment [2] it was -4.65%; in experiment [3], -2.2%; in experiment [4], 7.65%; in experiment [5], 14.1%; in experiment [6] it was -14.3%.

For `NCCN=C(N)C(N)=NCCN`, the growth inhibition in experiment [1] is 19.1%; in experiment [2], 5.3%; in experiment [3], -2.35%; in experiment [4], -54.5%; in experiment [5], 7.45%; in experiment [6], 8.1%.

`CC(=O)CCCC(CC(C)O)[Si](C)(C)C` (stereo unspecified): the growth inhibition in experiment [1] was -43.6%; in experiment [2], -19.4%; in experiment [3], -1.05%; in experiment [4], -14.2%; in experiment [5] it was -8.45%; in experiment [6], -23.6%.

With `O=S(O)OS(=O)O`, the growth inhibition is -5.95% in experiment [1]; -19.4% in experiment [2]; -15.6% in experiment [3]; -0.4% in experiment [4]; 18.9% in experiment [5]; -13.3% in experiment [6].

As for `O=c1c2cccnc2ncn1CCCN1CCCCC1`, the growth inhibition was -23.8% in experiment [1]; 1.85% in experiment [2]; 9.25% in experiment [3]; -7.5% in experiment [4]; 5.65% in experiment [5]; -6.25% in experiment [6].

Turning to `CC1=C2CC/C(C)=C/CCC3(C)OC3CC/C(C)=C/C2OC1=O` (stereo unspecified), the growth inhibition is -8.7% in experiment [1]; -21.9% in experiment [2]; 13.3% in experiment [3]; 15.6% in experiment [4]; 5.25% in experiment [5]; -20.1% in experiment [6].

As for `COC(C)CCOC(=O)c1ccc(C(C)C)cc1` (stereo unspecified), the growth inhibition in experiment [1] is 6.45%; in experiment [2] it was 8%; in experiment [3], 10.2%; in experiment [4], -21.7%; in experiment [5] it was 8.75%; in experiment [6], 1.65%.

As for `NC(=O)CC(N)C(N)=O` (stereo unspecified), the growth inhibition in experiment [1] is -8.25%; in experiment [2], -33.1%; in experiment [3], -47.8%; in experiment [4] it was 13.2%; in experiment [5] it was -18.3%; in experiment [6], -3.25%.

Turning to `CN1C(=O)C(=O)OC1=C(c1ccccc1)c1ccccc1`, the growth inhibition in experiment [1] was 2.9%; in experiment [2], -4.6%; in experiment [3], 0.85%; in experiment [4], -30.9%; in experiment [5] it was -17.6%; in experiment [6], -18.2%.

For the compound `CCOc1cc2c(cc1C(C)c1ccc(OCc3ccccc3)c(OC)c1)OCO2` (stereo unspecified), the growth inhibition in experiment [1] was 18.8%; in experiment [2], -6.7%; in experiment [3], -5.35%; in experiment [4], 11.7%; in experiment [5] it was -2.05%; in experiment [6], 1.75%.
